# Experimental data from PubChem BioAssay AID1159580 (chemical genetic matrix, 2015).
# Hit rate of the full screen: of about 5,500 compounds, about 2,000 (36%) were called active. Another 18% or so got no clear call; they are omitted. This is one part of the list. Values without a mark were called inactive. Rule as the data show it: active = normalized growth mostly below about 0.91 (no sharp cut-off); inconclusive = no clear call, values can overlap the other calls; inactive = mostly above about 0.92.
# Test: chemical genetic growth profiling, strain panel (AID 1159580);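 also: tested at 20 µM; growth read once vehicle control cultures reached saturation at 30 °C; 1 = growth at the plate median or of vehicle wells; lower values mean less growth of the strain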
# Settings: S. cerevisiae deletion strains, growth OD
structure (smiles),measurement,setting,value
CN(C)c1ccc(/C=C/c2ccc3ccccc3[n+]2C)cc1,normalized growth,"locus YAR019C, strain CDC15, active compounds read low",0.966
same,normalized growth,"locus YBL105C, strain PKC1, active compounds read low",0.961
same,normalized growth,"locus YBR135W, strain CKS1, active compounds read low",0.974
same,normalized growth,"locus YBR136W, strain MEC1, active compounds read low",0.956
same,normalized growth,"locus YBR160W, strain CDC28, active compounds read low",0.959
same,normalized growth,"locus YDL017W, strain CDC7, active compounds read low",0.969
same,normalized growth,"locus YDL028C, strain MPS1, active compounds read low",0.976
same,normalized growth,"locus YDL101C, strain DUN1, active compounds read low",0.988
same,normalized growth,"locus YDL108W, strain KIN28, active compounds read low",0.965
same,normalized growth,"locus YDL132W, strain cdc53, active compounds read low",0.975
same,normalized growth,"locus YDL214C, strain PRR2, active compounds read low",0.817
same,normalized growth,"locus YDR052C, strain DBF4, active compounds read low",0.954
same,normalized growth,"locus YDR054C, strain cdc34, active compounds read low",0.965
same,normalized growth,"locus YDR226W, strain ADK1, active compounds read low",0.961
same,normalized growth,"locus YDR477W, strain SNF1, active compounds read low",0.83
same,normalized growth,"locus YER123W, strain YCK3, active compounds read low",0.799
same,normalized growth,"locus YER133W, strain GLC7, active compounds read low",0.801
same,normalized growth,"locus YFL009W, strain cdc4, active compounds read low",0.976
same,normalized growth,"locus YFL029C, strain CAK1, active compounds read low",0.978
same,normalized growth,"locus YFR003C, strain YPI1, active compounds read low",0.959
same,normalized growth,"locus YFR019W, strain FAB1, active compounds read low",0.87
same,normalized growth,"locus YFR028C, strain CDC14, active compounds read low",0.967
same,normalized growth,"locus YGR040W, strain KSS1, active compounds read low",0.798
same,normalized growth,"locus YGR052W, strain FMP48, active compounds read low",0.745
same,normalized growth,"locus YGR092W, strain DBF2, active compounds read low",0.775
same,normalized growth,"locus YHR030C, strain SLT2, active compounds read low",0.532 (active)
same,normalized growth,"locus YHR079C, strain IRE1, active compounds read low",0.49 (active)
same,normalized growth,"locus YHR082C, strain KSP1, active compounds read low",0.806
same,normalized growth,"locus YHR205W, strain SCH9, active compounds read low",0.64
same,normalized growth,"locus YIL147C, strain SLN1, active compounds read low",0.959
same,normalized growth,"locus YJL095W, strain BCK1, active compounds read low",0.666
same,normalized growth,"locus YJL128C, strain PBS2, active compounds read low",0.943
same,normalized growth,"locus YJL157C, strain FAR1, active compounds read low",0.733
same,normalized growth,"locus YJR016C, strain ILV3, active compounds read low",0.983
same,normalized growth,"locus YJR066W, strain TOR1 (second series), active compounds read low",0.928
same,normalized growth,"locus YJR066W, strain TOR1, active compounds read low",0.607
same,normalized growth,"locus YKL048C, strain ELM1, active compounds read low",0.899
same,normalized growth,"locus YKL067W, strain YNK1, active compounds read low",0.798
same,normalized growth,"locus YKL101W, strain HSL1, active compounds read low",0.815
same,normalized growth,"locus YKL193C, strain SDS22, active compounds read low",0.982
same,normalized growth,"locus YKL203C, strain TOR2, active compounds read low",0.823
same,normalized growth,"locus YLR113W, strain HOG1, active compounds read low",0.677 (active)
same,normalized growth,"locus YLR133W, strain CKI1, active compounds read low",0.816
same,normalized growth,"locus YLR403W, strain SFP1, active compounds read low",0.672
same,normalized growth,"locus YML070W, strain DAK1, active compounds read low",0.811
same,normalized growth,"locus YMR001C, strain CDC5, active compounds read low",0.978
same,normalized growth,"locus YMR205C, strain PFK2 (second series), active compounds read low",0.887
same,normalized growth,"locus YMR277W, strain FCP1, active compounds read low",0.976
same,normalized growth,"locus YNL006W, strain LST8, active compounds read low",0.979
same,normalized growth,"locus YNL020C, strain ARK1, active compounds read low",0.61 (active)
same,normalized growth,"locus YNL161W, strain CBK1, active compounds read low",0.977
same,normalized growth,"locus YNL183C, strain NPR1, active compounds read low",0.782
same,normalized growth,"locus YNL207W, strain RIO2, active compounds read low",0.962
same,normalized growth,"locus YNL222W, strain SSU72, active compounds read low",0.968
same,normalized growth,"locus YNL307C, strain MCK1 (second series), active compounds read low",0.589 (active)
same,normalized growth,"locus YOL078W, strain AVO1, active compounds read low",0.984
same,normalized growth,"locus YOL136C, strain PFK27, active compounds read low",0.786
same,normalized growth,"locus YOR061W, strain CKA2, active compounds read low",0.69
same,normalized growth,"locus YOR119C, strain RIO1, active compounds read low",0.833
same,normalized growth,"locus YOR231W, strain MKK1, active compounds read low",0.548 (active)
same,normalized growth,"locus YOR329C, strain SCD5, active compounds read low",0.965
same,normalized growth,"locus YPL031C, strain PHO85, active compounds read low",0.807
same,normalized growth,"locus YPL153C, strain RAD53, active compounds read low",0.833
same,normalized growth,"locus YPL204W, strain HRR25, active compounds read low",0.726
same,normalized growth,"locus YPL209C, strain IPL1, active compounds read low",0.966
same,normalized growth,"locus YPL256C, strain CLN2, active compounds read low",0.626 (active)
same,normalized growth,"locus YPR025C, strain CCL1, active compounds read low",0.969
same,normalized growth,"locus YPR106W, strain ISR1, active compounds read low",0.977
same,normalized growth,"locus YPR111W, strain DBF20, active compounds read low",0.96
same,normalized growth,"strain NNK1, active compounds read low",0.97
same,normalized growth,"strain TSCII, active compounds read low",0.966
